Compound activity (PubChem BioAssay)
mIDH1 inhibitor: inhibitors of human mutant IDH1 R132H | O75874 | IDH1-R132H enzyme, NADPH consumption, diaphorase/resazurin fluorescence | Potency, µM (doses to about 76.6 µM), inactives show at the highest dose activity change, negative = inhibition, hits mostly inhibitors | actives 0.093% (n = 390,000) | AID 602179; also: nearly all actives have a fitted effect of over 65% in size
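IDH1-R132H (0.5 ug/mL) preincubated 30 min with compound, then NADPH (0.016 mM) and alpha-KG (2 mM) added; 80 min at RT, pH 7.5. Remaining NADPH coupled via diaphorase/resazurin to fluorescence (540/590 nm); concentration-response curves normalized to no-enzyme control.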
TrxR1 substrate: is turned over as a substrate by rat TrxR1. purified TrxR1 substrate turnover, NADPH consumption readout. Potency, µM (titrated, usually from 114 µM), for the others: at the highest dose activity change, negative = substrate turnover. actives 0.01% (n = 390,000). AID 588456; also: nearly all actives have a fitted effect of over 50% in size
Target sequence (O89049 whole entry, looked up): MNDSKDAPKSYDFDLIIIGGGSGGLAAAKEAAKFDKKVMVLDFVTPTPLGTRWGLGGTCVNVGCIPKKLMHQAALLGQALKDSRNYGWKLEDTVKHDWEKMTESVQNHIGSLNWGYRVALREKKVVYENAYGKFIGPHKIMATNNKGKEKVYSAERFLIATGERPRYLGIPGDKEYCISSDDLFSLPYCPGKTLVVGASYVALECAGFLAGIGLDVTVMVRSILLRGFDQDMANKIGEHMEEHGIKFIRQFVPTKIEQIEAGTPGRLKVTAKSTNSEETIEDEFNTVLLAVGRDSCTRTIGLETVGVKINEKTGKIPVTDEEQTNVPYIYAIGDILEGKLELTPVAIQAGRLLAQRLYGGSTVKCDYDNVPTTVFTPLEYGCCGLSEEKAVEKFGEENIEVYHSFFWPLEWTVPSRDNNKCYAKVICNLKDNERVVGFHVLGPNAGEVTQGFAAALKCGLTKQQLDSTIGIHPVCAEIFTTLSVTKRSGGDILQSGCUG
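Rat TrxR1, dispensed at 90 nM, was prereduced with 400 uM NADPH (final) for 5 min at ~22 deg C, then incubated with compound 15 min before 400 uM selenite. A first-read NADPH fluorescence drop versus no-compound background flagged substrates.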
Sfp PPTase inh: blocks B. subtilis Sfp PPTase activity | actives 3.5% (n = 310,000) | Biochemical Sfp PPTase activity, qHTS | Potency, µM, inactives show largest response in the series, negative = inhibition, usual class: inhibitors | Q9F4F7;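 also: the enzyme is Sfp with the accession as filed and its product quenches rhodamine fluorescence; 0% = enzyme reaction without inhibitor and -100% = no enzyme wells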
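Fluorescence-quenching assay: 15 nM Sfp-PPTase preincubated 15 min at room temperature with compound, then 5 uM rhodamine-CoA and 12.5 uM BHQ-2-labelled YbbR peptide added. Fluorescence (ex 525/em 598 nm) read at start and after 30 min; difference gives rate.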
rTrxR1 inhibitor: rat TrxR1 inhibition. actives 1% (n = 390,000). Potency, µM (series often up to 114 µM), for the others: top-dose activity change, negative = inhibition, actives largely listed as inhibitors. O89049. AID 588453. recombinant rTrxR1, NADPH fluorescence consumption, selenite substrate; also: nearly all actives have a fitted effect of over 65% in size
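Rat TrxR1 (90 nM in the dispensed reagent) was pre-reduced with 400 uM NADPH for 5 min at room temperature, then incubated with compound for 15 min. After 400 uM selenite was added, NADPH fluorescence (Ex 340/Em 450 nm) was followed for 8 min.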
PLK1 PBD inh: blocks phosphopeptide binding to human PLK1 polo-box domain. Plk1 PBD binding of FITC phosphopeptide, fluorescence polarization. Potency, µM, for the others: max response, negative = inhibition, most hits filed as inhibitors. actives 2.8% (n = 360,000). AID 720504; also: series mostly up to about 57 µM; nearly all actives have a fitted effect of over 65% in size
VDR inh: inhibitors of human vitamin D receptor; P11473; VDR-SRC2-3 peptide fluorescence polarization, 2 h; Potency, µM, without a hit: max response, negative = inhibition, most hits filed as inhibitors; actives 0.93% (n = 400,000); AID 504847
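Reagent solutions, kept cold and dark, are dispensed first; compounds are then pinned in at 23 nl, plates briefly spun, and incubated 2 h at ambient temperature. Inhibition of VDR–SRC2-3 peptide binding is read by fluorescence polarization.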
* hit, by the source's call; i = inactive; ? = inconclusive; / = not tested or not shown; ! = a repeat was not active; [ ] = another dose, or the depositor's remark. Most compounds without a hit are left out; they make up all but 5.2% or so of the library. Calls follow the shape of the dose curve; as a rule, active = well fitted curve in the direction sought with a large enough effect; inconclusive = small, poorly fitted or top-dose-only effect, or another doubt; inactive = no such curve, though single readings can be large; an effect the other way counts as inactive or inconclusive. Unless noted, % is scaled to controls: 0 for no effect and ±100 for the full control effect; potency is read from the fitted curve at half-maximal effect.

SMILES	mIDH1 inhibitor	TrxR1 substrate	Sfp PPTase inh	rTrxR1 inhibitor	PLK1 PBD inh	VDR inh
O=c1c2oc3ccccc3c2n(Cc2ccccc2Cl)c(=O)n1Cc1ccco1	0.0%	0.0%	/	?	/	15.4%
CCN(CC)S(=O)(=O)c1ccc(N=Nc2c(C)[nH]n(C(N)=S)c2=O)cc1	4.5%	-18.6%	79.4µM*	?	?	-14.8%
CC1CCC(NC(=O)c2cc(C3CC3)nn2-c2ccccc2)CC1 (stereo not drawn)	7.8%	-7.0%	/	6.5%	-1.4%	-6.0%
COc1ccc(-n2cnnc2SC(C)c2nc3sc(C)c(C)c3c(=O)[nH]2)cc1 (stereo not drawn)	/	/	89.1µM*	/	/	/
COCc1cc(C)n(CC(=O)OC)c(=O)c1C#N	6.4%	7.3%[57.1 µM]	21.4%	11.1%[57.1 µM]	-2.9%	0.1%
CCNC(=O)C1CC(=O)N(c2ccc(Br)cc2)C1 (stereo not drawn)	-0.4%	8.7%[57.1 µM]	9.0%	11.5%[57.1 µM]	23.8µM*	-17.8%
CCOc1ccccc1NC(=O)CSc1nnc(-c2cccnc2)o1	10.4%	7.4%[57.1 µM]	/	25.8%[57.1 µM]	23.8µM*	-37.2%
O=C(N/N=C/c1cccnc1)c1cc(O)c(O)c(O)c1	-14.8%	-13.0%	39.8µM*	-18.7%	?	2.7%
COc1ccc2o/c(=N\O)c(C(=O)Nc3ccccc3OC)cc2c1	16.3%	-9.9%	50.1µM*	-13.0%	0.0%	-11.3%
CCSC1=C(C#N)C(c2ccccc2Cl)CC(=O)N1 (stereo not drawn)	3.7%	6.7%[57.1 µM]	-2.7%	12.2%	-23.7%	-11.2%
Cc1ccc(C)c(S(=O)(=O)N2CCCCC2CCNC(=O)C(=O)NCCc2ccco2)c1 (stereo not drawn)	4.3%	8.5%	/	34.6%	1.1%	3.2%
O=C(CN1C(=O)NC2(CCCCC2)C1=O)Oc1ccc2c(C(F)(F)F)cc(=O)oc2c1	-5.0%	8.6%	/	39.8µM*	?	?
O=[N+]([O-])c1cccc(N(CC(O)CN2CCCCC2)S(=O)(=O)c2ccccc2)c1 (stereo not drawn)	11.1%	4.3%[57.1 µM]	-3.6%	15.9%[57.1 µM]	-6.5%	8.1%
Cc1ccc(S(=O)(=O)NC2=C(N3CCN(Cc4ccccc4)CC3)C(=O)c3ccccc3C2=O)cc1	1.8%	-7.3%	4.3%	-13.2%	-3.5%	-6.0%
CC(=O)c1cccc(S(=O)(=O)N2CCN(c3nc(-c4cccs4)nc4ccccc34)CC2)c1	/	-1.7%	/	18.1%	/	-2.2%
Cc1ccc2c(=O)cc(C(=O)N(Cc3ccccc3Cl)C3CCS(=O)(=O)C3)oc2c1 (stereo not drawn)	9.4%	0.7%	/	5.3%	/	?
CCCNC(=O)c1ccc(N2CCC3(CC2)CC(c2ccccc2)=NO3)c(NC(=O)c2cccc(OC)c2)c1	-7.2%	4.7%	13.2%	9.8%	26.7µM*	-24.8%
CC1=NN(c2ccc(C)c(C)c2)C(=O)C1C(c1cccc(O)c1)C1C(=O)N(c2ccc(C)c(C)c2)N=C1C (stereo not drawn)	1.7%	-12.9%[57.1 µM]	34.4%	-37.9%	8.44µM*	?
Cc1ccc(SCC(=O)NC(=O)c2ccccc2Br)c(C)c1	4.3%	-6.4%	/	4.0%	1.1%	3.6%
Cc1oc(-c2cccs2)nc1CS(=O)CC(=O)NCCCOC(C)C (stereo not drawn)	0.0%	0.8%	5.8%	12.6µM*	-26.9%	-14.2%
CC(=O)OC(C[N+]1(C)CCCCCC1)c1ccccc1 (stereo not drawn)	-7.6%	-5.4%	-2.6%	10.0%	-3.4%	-13.2%
CCCNC(=O)C1(C)CCCN(C(=O)COc2ccc(Cl)cc2Cl)C1 (stereo not drawn)	/	/	/	/	-4.0%	/
COc1ccc2c(c1)cc1c(=O)n(CC(=O)NC(C)C)nc(C)n12	-5.4%	11.8%	/	5.5%	/	-1.4%
COC(=O)c1cc2sccc2n1Cc1ccc(F)cc1Cl	?	-1.3%	/	18.5%	/	-9.6%
CCCC(=O)Oc1c(Sc2ccc(C)cc2)c(C)nn1-c1ccccc1	-6.3%	-5.6%[2.29 µM]	/	35.4%	/	17.8µM*
SMILES	mIDH1 inhibitor	TrxR1 substrate	Sfp PPTase inh	rTrxR1 inhibitor	PLK1 PBD inh	VDR inh
COc1ccccc1OCCOc1ccc(/C=C2\C(=N)N3N=C(S(C)(=O)=O)SC3=NC2=O)cc1	?	3.8%	-5.9%	-21.2%	13.4µM*	79.4µM*
Cc1oc(-c2ccccc2)cc1C(=O)NC(Cc1c[nH]c2ccccc12)C(=O)O (stereo not drawn)	-8.8%	-9.0%	39.8µM*	?	?	-16.5%
Cc1ccccc1N1CCN(C(=S)c2ccc(-c3ccc([N+](=O)[O-])cc3)o2)CC1	2.4%	-1.9%[57.1 µM]	20µM*	11.3%[57.1 µM]	?	?
CCOC(=O)CC(=O)CSc1nc2c(sc(=S)n2-c2ccc(OCC)cc2)c(=O)[nH]1	6.4%	4.6%[57.1 µM]	-15.3%	-7.0%[57.1 µM]	-5.7%	-14.7%
O=C(O)c1ccccc1CSc1ncccc1C(=O)O	-4.9%	0.7%[57.1 µM]	44.7µM*	-2.6%[57.1 µM]	-7.7%	3.3%
Cc1onc(C(=O)Nc2sc3c(c2C#N)CCCC3)c1[N+](=O)[O-]	-0.4%	-3.3%	50.1µM*	15.8µM*	26.7µM*	?
CSc1ccc(/C=N/Nc2cccc(C(=O)O)c2)cc1	7.8%	7.3%	11.5%	19.2%[57.1 µM]	11.9µM*	-2.3%
Cc1nn(CCC(=O)N2CCN(c3ccccc3)CC2)c(C)c1S(=O)(=O)N1CCCC1	15.4%	3.0%[57.1 µM]	/	13.8%[57.1 µM]	/	7.1%
COc1ccc(CN2COc3ccc4c(C)cc(=O)oc4c3C2)cc1	-11.5%	i	/	-85.1%	/	7.6%
COc1ccc(N2CCN(C3CC(=O)N(C)C3=O)CC2)cc1 (stereo not drawn)	5.4%	-0.8%	16.9%	0.8%	-1.5%	10.9%
CCOc1ccccc1C(=O)Nc1cc(-c2ccc(C)cc2)no1	1.9%	10.2%	/	33.2%	/	16.8%
CC(C)CCn1c(=O)c2ccccc2n2c(CCl)nnc12	12.2%	12.6%[57.1 µM]	0.7%	22.4µM*	-7.0%	7.9%
Cc1ccc(CSc2ncccc2C(=O)O)cc1	-7.0%	3.3%[57.1 µM]	14.3%	16.8%[57.1 µM]	-10.3%	2.9%
CCCCOc1c(Br)cc(/C=N/O)cc1OCC	-4.8%	-7.3%	16.8%	29.5%	0.0%	-3.5%
CCOc1ccc(/C=C2/C(=N)N3OC(C)=CC3=NC2=O)cc1OC	0.0%	-6.0%	14.5%	-4.4%	21.2µM*	?
O=C(NC1CCCCC1)Sc1ccc(Cl)cc1	1.5%	3.9%	28.2µM*	17.8µM*	2.67µM*	22.4µM*
CCOc1ccc(C(=O)Nc2cc(C)ccn2)cc1	2.7%	1.8%[57.1 µM]	4.2%	18.3%[57.1 µM]	2.99µM*	35.5µM*
